What was measured:
[1] = molecular target: Ribosomal protein S6 kinase alpha-6 (Homo sapiens) (UniProt Q9UK32); conditions: at 1 µM;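 also: each value is a mean inhibition of RSK4 from a GSK PKIS panel screen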
[2] = molecular target: T1, Serine/threonine-protein kinase Sgk1 (Homo sapiens) (UniProt O00141); conditions: at 0.1 µM
T1 sequence (whole entry): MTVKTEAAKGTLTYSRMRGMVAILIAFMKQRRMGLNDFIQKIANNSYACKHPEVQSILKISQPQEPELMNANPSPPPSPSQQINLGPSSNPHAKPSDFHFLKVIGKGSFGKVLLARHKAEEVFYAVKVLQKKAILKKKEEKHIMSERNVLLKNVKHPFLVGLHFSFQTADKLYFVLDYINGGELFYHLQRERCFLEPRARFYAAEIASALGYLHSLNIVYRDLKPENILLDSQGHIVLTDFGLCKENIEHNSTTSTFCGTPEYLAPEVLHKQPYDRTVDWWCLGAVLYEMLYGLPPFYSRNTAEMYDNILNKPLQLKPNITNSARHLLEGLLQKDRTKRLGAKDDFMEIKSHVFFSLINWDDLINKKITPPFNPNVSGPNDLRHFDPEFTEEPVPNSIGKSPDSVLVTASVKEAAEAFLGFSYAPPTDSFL

[3] = molecular target: T1, Serine/threonine-protein kinase Sgk1 (Homo sapiens); conditions: at 1 µM
[4] = molecular target: T2, Serine/threonine-protein kinase Sgk2 (Homo sapiens) (UniProt Q9HBY8); conditions: at 0.1 µM
T2 sequence (whole entry): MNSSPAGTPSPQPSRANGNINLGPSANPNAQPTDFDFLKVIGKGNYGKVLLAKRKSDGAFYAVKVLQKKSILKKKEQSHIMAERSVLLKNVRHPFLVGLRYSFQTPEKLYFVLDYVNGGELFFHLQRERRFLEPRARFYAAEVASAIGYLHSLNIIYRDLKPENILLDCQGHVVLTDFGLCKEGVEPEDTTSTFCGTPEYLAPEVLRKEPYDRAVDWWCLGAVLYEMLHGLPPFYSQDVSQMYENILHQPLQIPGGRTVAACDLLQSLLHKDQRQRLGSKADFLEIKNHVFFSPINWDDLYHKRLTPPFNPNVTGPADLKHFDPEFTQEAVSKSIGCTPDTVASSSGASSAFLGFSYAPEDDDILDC

[5] = molecular target: T2, Serine/threonine-protein kinase Sgk2 (Homo sapiens); conditions: at 1 µM
[6] = molecular target: T3, Serine/threonine-protein kinase Sgk3 (Homo sapiens) (UniProt Q96BR1); conditions: at 0.1 µM
T3 sequence (whole entry): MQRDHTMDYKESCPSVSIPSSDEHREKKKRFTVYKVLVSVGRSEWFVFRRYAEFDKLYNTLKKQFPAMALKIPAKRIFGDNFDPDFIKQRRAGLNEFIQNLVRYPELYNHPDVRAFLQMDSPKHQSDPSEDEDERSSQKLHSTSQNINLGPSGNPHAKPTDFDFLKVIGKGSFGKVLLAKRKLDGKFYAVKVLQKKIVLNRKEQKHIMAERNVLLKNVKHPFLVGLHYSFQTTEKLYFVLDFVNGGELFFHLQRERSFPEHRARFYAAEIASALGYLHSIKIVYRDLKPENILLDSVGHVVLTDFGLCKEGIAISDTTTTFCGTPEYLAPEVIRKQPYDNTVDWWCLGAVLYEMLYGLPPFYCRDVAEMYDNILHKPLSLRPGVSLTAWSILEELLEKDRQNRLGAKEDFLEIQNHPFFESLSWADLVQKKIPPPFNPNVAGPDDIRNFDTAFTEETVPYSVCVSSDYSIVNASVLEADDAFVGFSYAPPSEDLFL

[7] = molecular target: T3, Serine/threonine-protein kinase Sgk3 (Homo sapiens); conditions: at 1 µM
[8] = molecular target: 5'-AMP-activated protein kinase catalytic subunit alpha-1 (Homo sapiens) (UniProt Q13131); conditions: at 0.1 µM
[9] = molecular target: 5'-AMP-activated protein kinase catalytic subunit alpha-1 (Homo sapiens) (UniProt Q13131); conditions: at 1 µM
[10] = molecular target: 5'-AMP-activated protein kinase catalytic subunit alpha-2 (Homo sapiens) (UniProt P54646); conditions: at 0.1 µM
[11] = molecular target: 5'-AMP-activated protein kinase catalytic subunit alpha-2 (Homo sapiens) (UniProt P54646); conditions: at 1 µM
[12] = molecular target: T4, NUAK family SNF1-like kinase 1 (Homo sapiens) (UniProt O60285); conditions: at 0.1 µM
T4 sequence (whole entry): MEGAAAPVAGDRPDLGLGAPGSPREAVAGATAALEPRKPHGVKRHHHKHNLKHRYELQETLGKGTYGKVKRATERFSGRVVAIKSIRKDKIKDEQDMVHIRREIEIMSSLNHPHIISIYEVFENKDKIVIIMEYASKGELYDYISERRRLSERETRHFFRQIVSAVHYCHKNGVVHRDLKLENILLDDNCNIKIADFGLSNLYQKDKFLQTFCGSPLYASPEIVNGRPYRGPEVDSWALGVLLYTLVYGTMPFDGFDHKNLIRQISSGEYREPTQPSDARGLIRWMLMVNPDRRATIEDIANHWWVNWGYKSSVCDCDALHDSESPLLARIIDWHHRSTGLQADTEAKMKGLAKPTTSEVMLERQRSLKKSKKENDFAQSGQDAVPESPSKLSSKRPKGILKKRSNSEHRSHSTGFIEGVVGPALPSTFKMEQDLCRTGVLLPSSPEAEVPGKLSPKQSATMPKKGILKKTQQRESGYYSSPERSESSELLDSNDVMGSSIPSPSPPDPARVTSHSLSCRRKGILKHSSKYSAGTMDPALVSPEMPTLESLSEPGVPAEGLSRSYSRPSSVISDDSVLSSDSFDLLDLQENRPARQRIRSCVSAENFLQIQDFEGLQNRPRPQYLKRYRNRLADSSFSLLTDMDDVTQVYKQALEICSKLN

[13] = molecular target: T4, NUAK family SNF1-like kinase 1 (Homo sapiens); conditions: at 1 µM
[14] = molecular target: T5, Serine/threonine-protein kinase BRSK1 (Homo sapiens) (UniProt Q8TDC3); conditions: at 0.1 µM
T5 sequence (whole entry): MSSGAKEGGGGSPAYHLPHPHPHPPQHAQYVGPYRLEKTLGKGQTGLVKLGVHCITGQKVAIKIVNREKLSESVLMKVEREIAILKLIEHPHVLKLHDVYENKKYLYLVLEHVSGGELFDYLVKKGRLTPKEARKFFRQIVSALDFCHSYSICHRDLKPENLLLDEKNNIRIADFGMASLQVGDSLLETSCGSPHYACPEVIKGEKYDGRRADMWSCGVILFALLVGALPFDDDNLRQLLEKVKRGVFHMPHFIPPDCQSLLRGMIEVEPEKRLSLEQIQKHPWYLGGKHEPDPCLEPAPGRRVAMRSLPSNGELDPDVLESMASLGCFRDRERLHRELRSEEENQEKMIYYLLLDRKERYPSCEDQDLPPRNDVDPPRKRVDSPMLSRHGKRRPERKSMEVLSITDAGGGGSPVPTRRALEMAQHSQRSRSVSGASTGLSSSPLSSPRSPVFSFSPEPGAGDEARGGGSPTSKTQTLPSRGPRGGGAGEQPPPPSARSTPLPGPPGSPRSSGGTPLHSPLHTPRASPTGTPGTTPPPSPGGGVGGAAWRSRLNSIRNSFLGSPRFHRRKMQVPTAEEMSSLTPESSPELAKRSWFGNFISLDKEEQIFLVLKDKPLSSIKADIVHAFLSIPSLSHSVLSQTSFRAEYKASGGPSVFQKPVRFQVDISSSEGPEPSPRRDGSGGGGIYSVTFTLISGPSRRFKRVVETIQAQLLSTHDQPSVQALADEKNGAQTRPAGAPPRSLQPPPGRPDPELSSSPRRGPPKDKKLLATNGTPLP

[15] = molecular target: T5, Serine/threonine-protein kinase BRSK1 (Homo sapiens); conditions: at 1 µM
[16] = molecular target: T6, Serine/threonine-protein kinase BRSK2 (Homo sapiens) (UniProt Q8IWQ3); conditions: at 0.1 µM
T6 sequence (whole entry): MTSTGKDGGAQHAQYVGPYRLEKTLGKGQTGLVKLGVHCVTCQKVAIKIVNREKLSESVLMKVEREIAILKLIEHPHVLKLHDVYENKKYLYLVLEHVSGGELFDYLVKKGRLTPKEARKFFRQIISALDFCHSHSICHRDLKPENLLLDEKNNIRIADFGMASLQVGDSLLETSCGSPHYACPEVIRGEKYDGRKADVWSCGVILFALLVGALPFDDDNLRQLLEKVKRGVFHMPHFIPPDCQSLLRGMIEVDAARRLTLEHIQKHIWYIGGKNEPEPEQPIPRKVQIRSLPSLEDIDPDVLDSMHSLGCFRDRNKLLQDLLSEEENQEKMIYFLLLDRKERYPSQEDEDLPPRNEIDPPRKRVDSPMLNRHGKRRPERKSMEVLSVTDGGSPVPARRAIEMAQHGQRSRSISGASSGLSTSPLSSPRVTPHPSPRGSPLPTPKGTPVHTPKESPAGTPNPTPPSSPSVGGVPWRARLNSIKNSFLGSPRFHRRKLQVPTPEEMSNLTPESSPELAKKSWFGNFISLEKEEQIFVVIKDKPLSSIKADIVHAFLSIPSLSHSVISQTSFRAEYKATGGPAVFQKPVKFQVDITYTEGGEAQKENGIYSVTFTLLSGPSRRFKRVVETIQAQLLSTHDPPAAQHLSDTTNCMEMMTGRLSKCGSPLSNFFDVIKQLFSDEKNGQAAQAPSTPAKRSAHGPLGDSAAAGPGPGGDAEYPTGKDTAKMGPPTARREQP

[17] = molecular target: T6, Serine/threonine-protein kinase BRSK2 (Homo sapiens); conditions: at 1 µM
[18] = molecular target: Calcium/calmodulin-dependent protein kinase type 1D (Homo sapiens) (UniProt Q8IU85); conditions: at 0.1 µM
[19] = molecular target: Calcium/calmodulin-dependent protein kinase type 1D (Homo sapiens) (UniProt Q8IU85); conditions: at 1 µM
[20] = molecular target: Calcium/calmodulin-dependent protein kinase type II subunit alpha (Homo sapiens) (UniProt Q9UQM7); conditions: at 0.1 µM;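 also: reported values are averages (mean inhibition of CAMK2A)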
Sequence of Calcium/calmodulin-dependent protein kinase type II subunit alpha (Homo sapiens) (Q9UQM7 whole entry): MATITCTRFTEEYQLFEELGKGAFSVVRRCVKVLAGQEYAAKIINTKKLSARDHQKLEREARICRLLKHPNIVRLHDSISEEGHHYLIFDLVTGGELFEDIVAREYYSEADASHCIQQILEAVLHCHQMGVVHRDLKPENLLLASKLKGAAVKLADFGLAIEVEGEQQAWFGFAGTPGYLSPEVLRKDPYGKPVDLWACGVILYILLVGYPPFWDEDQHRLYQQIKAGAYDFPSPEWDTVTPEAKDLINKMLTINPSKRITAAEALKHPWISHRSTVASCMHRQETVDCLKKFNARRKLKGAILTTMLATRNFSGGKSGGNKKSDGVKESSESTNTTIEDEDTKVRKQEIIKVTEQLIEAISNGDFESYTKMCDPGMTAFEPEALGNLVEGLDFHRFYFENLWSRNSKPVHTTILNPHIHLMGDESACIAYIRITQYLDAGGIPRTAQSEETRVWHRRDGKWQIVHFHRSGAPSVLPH

Sequence of Ribosomal protein S6 kinase alpha-6 (Homo sapiens) (Q9UK32 whole entry): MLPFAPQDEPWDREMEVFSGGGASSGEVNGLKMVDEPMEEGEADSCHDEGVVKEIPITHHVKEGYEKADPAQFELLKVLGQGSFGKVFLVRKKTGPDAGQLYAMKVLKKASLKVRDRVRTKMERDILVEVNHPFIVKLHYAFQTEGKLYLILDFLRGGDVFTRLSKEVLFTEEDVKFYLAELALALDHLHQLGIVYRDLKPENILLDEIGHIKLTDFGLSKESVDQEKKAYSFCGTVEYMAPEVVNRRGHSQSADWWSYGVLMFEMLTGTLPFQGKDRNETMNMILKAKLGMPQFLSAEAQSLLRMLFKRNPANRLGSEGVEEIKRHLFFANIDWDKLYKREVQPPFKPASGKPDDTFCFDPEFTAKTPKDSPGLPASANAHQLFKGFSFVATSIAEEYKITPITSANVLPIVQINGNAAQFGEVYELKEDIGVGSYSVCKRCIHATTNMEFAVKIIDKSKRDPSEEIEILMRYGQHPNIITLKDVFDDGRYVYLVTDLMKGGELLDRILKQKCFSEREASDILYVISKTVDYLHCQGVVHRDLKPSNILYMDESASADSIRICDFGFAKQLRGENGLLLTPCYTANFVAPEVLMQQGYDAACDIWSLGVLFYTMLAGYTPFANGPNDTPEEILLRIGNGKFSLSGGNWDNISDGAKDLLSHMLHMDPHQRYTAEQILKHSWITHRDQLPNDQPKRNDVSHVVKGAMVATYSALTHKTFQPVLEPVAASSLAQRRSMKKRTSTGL
Sequence of 5'-AMP-activated protein kinase catalytic subunit alpha-1 (Homo sapiens) (Q13131 whole entry, looked up): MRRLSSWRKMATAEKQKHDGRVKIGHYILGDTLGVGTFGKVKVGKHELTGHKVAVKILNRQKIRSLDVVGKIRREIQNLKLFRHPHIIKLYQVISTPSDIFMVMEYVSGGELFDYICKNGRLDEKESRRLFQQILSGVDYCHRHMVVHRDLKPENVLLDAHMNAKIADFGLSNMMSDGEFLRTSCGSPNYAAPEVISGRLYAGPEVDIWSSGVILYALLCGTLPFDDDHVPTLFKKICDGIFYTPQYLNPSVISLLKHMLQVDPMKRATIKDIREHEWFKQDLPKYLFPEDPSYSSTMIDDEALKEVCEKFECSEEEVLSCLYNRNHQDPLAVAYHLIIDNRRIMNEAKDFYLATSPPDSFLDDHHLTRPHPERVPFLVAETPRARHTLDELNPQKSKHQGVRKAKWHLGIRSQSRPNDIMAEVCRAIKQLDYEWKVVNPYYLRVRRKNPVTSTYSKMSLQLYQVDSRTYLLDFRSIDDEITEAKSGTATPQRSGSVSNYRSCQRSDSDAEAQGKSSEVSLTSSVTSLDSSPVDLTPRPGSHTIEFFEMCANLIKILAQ
Sequence of Calcium/calmodulin-dependent protein kinase type 1D (Homo sapiens) (Q8IU85 whole entry, looked up): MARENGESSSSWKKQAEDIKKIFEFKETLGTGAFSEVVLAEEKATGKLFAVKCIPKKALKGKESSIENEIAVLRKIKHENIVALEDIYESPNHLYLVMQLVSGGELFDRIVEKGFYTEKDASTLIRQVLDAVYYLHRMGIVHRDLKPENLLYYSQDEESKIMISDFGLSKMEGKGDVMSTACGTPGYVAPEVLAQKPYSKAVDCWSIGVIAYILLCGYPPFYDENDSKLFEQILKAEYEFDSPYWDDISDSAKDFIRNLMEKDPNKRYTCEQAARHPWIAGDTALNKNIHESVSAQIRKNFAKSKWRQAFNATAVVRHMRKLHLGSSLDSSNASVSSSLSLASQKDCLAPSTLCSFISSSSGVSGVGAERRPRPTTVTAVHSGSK
Sequence of 5'-AMP-activated protein kinase catalytic subunit alpha-2 (Homo sapiens) (P54646 whole entry, looked up): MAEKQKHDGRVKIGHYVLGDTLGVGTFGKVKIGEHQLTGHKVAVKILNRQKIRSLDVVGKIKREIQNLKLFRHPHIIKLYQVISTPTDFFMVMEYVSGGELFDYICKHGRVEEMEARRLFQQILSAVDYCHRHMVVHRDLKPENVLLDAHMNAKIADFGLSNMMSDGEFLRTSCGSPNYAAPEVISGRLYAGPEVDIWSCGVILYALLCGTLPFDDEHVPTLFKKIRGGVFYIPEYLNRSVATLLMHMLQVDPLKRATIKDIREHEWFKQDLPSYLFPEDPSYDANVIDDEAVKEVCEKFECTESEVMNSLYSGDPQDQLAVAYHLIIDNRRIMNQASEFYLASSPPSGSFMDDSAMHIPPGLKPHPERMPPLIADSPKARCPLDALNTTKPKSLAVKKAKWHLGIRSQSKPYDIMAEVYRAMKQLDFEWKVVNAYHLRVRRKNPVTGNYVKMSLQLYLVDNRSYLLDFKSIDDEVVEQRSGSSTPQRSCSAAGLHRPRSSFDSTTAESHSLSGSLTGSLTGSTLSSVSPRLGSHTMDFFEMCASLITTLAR

## COc1ccc(-c2nn3ncccc3c2-c2ccnc(Nc3ccc4c(c3)OCCO4)n2)cc1
[1]
  inhibition: 2.56%
[2]
  inhibition: 1.1%
[3]
  inhibition: 1.98%
[4]
  inhibition: -0.02%
[5]
  inhibition: 0.9%
[6]
  inhibition: -1.8%
[7]
  inhibition: 0.46%
[8]
  inhibition: 1.06%
[9]
  inhibition: 1.64%
[10]
  inhibition: 0.54%
[11]
  inhibition: 0.38%
[12]
  inhibition: -0.71%
[13]
  inhibition: 2.67%
[14]
  inhibition: -0.94%
[15]
  inhibition: 2.44%
[16]
  inhibition: 0.33%
[17]
  inhibition: 1.64%
[18]
  inhibition: 9.78%
[19]
  inhibition: 0.03%
[20]
  inhibition: 0.38%

## COc1ccc(-c2cc3c(N)ncnc3o2)cc1
[1]
  inhibition: 1.58%
[2]
  inhibition: 0.5%
[3]
  inhibition: -0.33%
[4]
  inhibition: -1.01%
[5]
  inhibition: 1.43%
[6]
  inhibition: -1.34%
[7]
  inhibition: -2.55%
[8]
  inhibition: 0.03%
[9]
  inhibition: 0.8%
[10]
  inhibition: 0.21%
[11]
  inhibition: -2.04%
[12]
  inhibition: 2.2%
[13]
  inhibition: 2.41%
[14]
  inhibition: -0.42%
[15]
  inhibition: -0.34%
[16]
  inhibition: 0.68%
[17]
  inhibition: 1.73%
[18]
  inhibition: 1.05%
[19]
  inhibition: 2.96%
[20]
  inhibition: -1.62%

## CC(C)(CO)CNC(=O)c1ccc2c(c1)/C(=N/Nc1ccc(S(N)(=O)=O)cc1)C(=O)N2
[1]
  inhibition: 9.45%
[2]
  inhibition: 0.94%
[3]
  inhibition: 8.72%
[4]
  inhibition: 0.65%
[5]
  inhibition: 3.3%
[6]
  inhibition: -2.66%
[7]
  inhibition: 3.04%
[8]
  inhibition: 26%
[9]
  inhibition: 72.3%
[10]
  inhibition: 6.91%
[11]
  inhibition: 33.7%
[12]
  inhibition: 19.7%
[13]
  inhibition: 58.6%
[14]
  inhibition: 6.46%
[15]
  inhibition: 37.7%
[16]
  inhibition: 11.6%
[17]
  inhibition: 52.2%
[18]
  inhibition: 0.39%
[19]
  inhibition: 1.92%
[20]
  inhibition: -0.2%

## COc1cc(N2CCN(C(C)C)CC2)ccc1Nc1nc(Nc2ccc(F)cc2C(N)=O)c2cc[nH]c2n1
[1]
  inhibition: 54.8%
[2]
  inhibition: -0.27%
[3]
  inhibition: 1.48%
[4]
  inhibition: 3.52%
[5]
  inhibition: -3.53%
[6]
  inhibition: 0.95%
[7]
  inhibition: 0.42%
[8]
  inhibition: 6.33%
[9]
  inhibition: 33.5%
[10]
  inhibition: 6.34%
[11]
  inhibition: 13.2%
[12]
  inhibition: 66.6%
[13]
  inhibition: 85%
[14]
  inhibition: 2.21%
[15]
  inhibition: -0.11%
[16]
  inhibition: 0.22%
[17]
  inhibition: 1.71%
[18]
  inhibition: 10.9%
[19]
  inhibition: 52.8%
[20]
  inhibition: 9.8%

From ChEMBL document CHEMBL1961873, “Compounds: GSK PKIS; Assays: Nanosyn kinase panel” (2012)
